The source made the active and inactive calls. The calls were made as follows: active = hit-call score of the fitted dose curve at least 0.9, where 1 is the maximum; inactive = score below 0.9.

A short description of this test: CCTE_Mundy_HCI_Cortical_NOG_NeuriteLength: CCTE's Neurite Outgrowth Assay in rat cortical cells for Neurite Length, Mundy Lab (AID 2284213).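 As to AC50: neurites imaged about 48 to 50 h after chemical exposure began.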 As for the experimental part: CCTE_Mundy_HCI_Cortical_NOG is a multiplexed, cell-based-readout assay that uses rat primary cortical cells with measurements taken at 50.33 hours after chemical dosing in a microplate: 96-well plate.CCTE_Mundy_HCI_Cortical_NOG_NeuriteLength is one of four components of the CCTE_Mundy_HCI_Cortical_NOG assay. It measures neurite outgrowth related to the neurite length using High Content Imaging of fluorescently labelled markers.[…] Using a type of morphology reporter, loss -of-signal activity can be used to understand developmental effects.
Exposure starts 2 hours post-plating by adding 10 ul of the working solution to 90 ul of media in the wells for a 1/10 dilution. Forty-eight hours after chemical treatment cells are fixed by direct addition of 100 ul of warm (37C) Dulbecco's phosphate buffered saline (DPBS) fixative solution containing 8% paraformaldehyde, 8% sucrose, and 0.1% of 3 mg/ml Hoechst 33342 into each well. Primary antibodies are prepared by dilution in Immunocytochemical Staining Buffer (ISB), 10X Dulbecco's PBS, 0.1% Saponin, 5% Bovine Serum Albumin, 0.5% NaN3 (Sodium Azide) and betaIII-tubulin (rabbit anti-betaIII-tubulin, 1:800) followed by Alexa Fluor-488 secondary (1:500) to label neuronal cell bodies and neurites. A Cellomics ArrayScan VTi HCS Reader is used for automated image acquisition and analysis of neurite outgrowth.
Consider `CC(CNC(=S)[S-])NC(=S)[S-].[Zn+2]` (stereo not given), for which the AC50 is 27.6 µM (active).

Turning to `Cc1[nH]n(C)c(=O)c1C(=O)c1ccc(C(F)(F)F)cc1S(C)(=O)=O`, the call was inactive.

Regarding `F`, the outcome was inactive.

Consider `[Li+]`, for which the outcome was inactive.

Turning to `CN(C)CCCn1cc(C2=C(c3c[nH]c4ccccc34)C(=O)NC2=O)c2ccccc21`, the call was inactive.

As for `CC(=O)N[C@@H](CC(=O)O)C(=O)O`, the result was inactive.

Turning to `CCN(CC)CCCC(C)Nc1nc(C)cc(Nc2ccc3nc(C)cc(N)c3c2)n1` (stereo not given), the molecule was classed as inactive.

Consider `BrC1CC(Br)CC(Br)CC(Br)CC(Br)CC(Br)C1` (stereo not given), for which the AC50 was 8.28 µM (active).

For `CCCCCC=C(C)C(CC)CCO` (stereo not given), the molecule was called inactive.

Take `CCCCCC(C)(CC)C(=O)NC` (stereo not given): the call was inactive.

Turning to `C[C@@H]1CCO[C@H]2Cn3cc(C(=O)NCc4ccc(F)cc4F)c(=O)c(O)c3C(=O)N12`, the result was inactive.

As to `C[C@@H]1CC[C@@H](C(C)(C)O)[C@H](O)C1`, the result was inactive.

On to `CC(C)O`, for which the call was inactive.

Regarding `CC(C)c1nn(C(=O)NC(C)(C)C)c(=O)n1N`, the result was inactive.

As to `CCc1ccccc1`, the call was inactive.

These data come from PubChem BioAssay (EPA / NIEHS).
